Screens as filed in PubChem.
In the library only some 6% were active in any assay of this set; here they are far more common.
D1 PAM – human D1 dopamine receptor positive modulation | potentiation, % at 10 µM | P21728 | AID 504651 | 360,000 tested, 0.036% active | HEK293 TREx D1 cells, calcium flux, dopamine EC20 potentiation; in the data active = potentiation above about 30%
Target sequence (P21728 whole entry, looked up): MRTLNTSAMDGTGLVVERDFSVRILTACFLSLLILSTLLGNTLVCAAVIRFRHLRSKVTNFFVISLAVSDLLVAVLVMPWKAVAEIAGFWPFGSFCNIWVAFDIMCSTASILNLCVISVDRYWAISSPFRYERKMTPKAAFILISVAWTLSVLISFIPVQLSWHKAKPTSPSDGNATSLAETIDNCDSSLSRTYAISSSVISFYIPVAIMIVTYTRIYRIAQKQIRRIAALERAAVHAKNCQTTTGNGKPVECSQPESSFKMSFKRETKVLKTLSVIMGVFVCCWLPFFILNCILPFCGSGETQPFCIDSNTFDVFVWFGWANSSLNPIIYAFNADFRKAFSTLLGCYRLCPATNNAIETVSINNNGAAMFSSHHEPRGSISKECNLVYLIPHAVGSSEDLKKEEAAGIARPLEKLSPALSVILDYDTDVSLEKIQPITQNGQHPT
D3 ag – agonists of human D3 dopamine receptor. P35462. 410,000 tested, 0.58% active. max activation, %. AID 652048. D3R DiscoveRx beta-arrestin cells, luminescence, 90 min; in the data active = max activation above about 30%
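Agonist mode: compounds and dopamine controls were applied to plated cells for 90 min at 37 degrees C after an overnight attachment at 1500 cells/well. Luminescent read-out followed 30 - 60 minutes at room temperature with DiscoveRx detection reagent.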
DRD3 antagonist – antagonists of human D3 dopamine receptor; P35462; D3R cells, DiscoveRx beta-arrestin luminescence, antagonist mode; stronger effect = lower value; max response, negative = inhibition, %; 360,000 tested, 2.5% active; in the data active = max response below about -50%; inconclusive = no clear call, values can overlap the other calls
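Cells plated overnight at 1500 cells/well, then exposed to library compounds with dopamine controls for 90 minutes at 37 degrees C. DiscoveRx reagent added for 30–60 minutes at room temperature; luminescence read, quantitative HTS format.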
D1 agonist – activates the human D1 dopamine receptor | P21728 | HEK293 T-REx D1 cells, calcium flux, agonist mode | activation, % at 2 µM | 360,000 tested, 1% active | AID 504660; in the data active = activation above about 30%
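Tetracycline-induced HEK293 TREx D1 cells, force-coupled to calcium signalling, were dye-loaded with a no-wash calcium kit. Compound was pin-added after a 10 s baseline. Fluorescence was read kinetically at 1 cycle/s for 180 s, with calcium rises flagged as agonism.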
D1 antagonist – antagonists of human D1 dopamine receptor | AID 504652 | P21728 | activity change, negative = inhibition, % at 10 µM | HEK293 TREx D1 cells, calcium flux, dopamine EC80; stronger effect = lower value | 360,000 tested, 3.2% active; in the data active = activity change below about -30%
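Calcium flux readout: force-coupled, inducible Hek293 Trex D1 line, cells induced overnight at 30 C with tetracycline, dye-loaded 30–90 min at RT. Antagonism scored against EC80 dopamine challenge given 180 s after compound.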
Large screens that a line does not name were inactive.

Cc1cc(C(=O)NCc2ccccc2Cl)c2ccccc2n1	D1 antagonist -62.5
CN(C)c1ncnc2c1ncn2[C@H]1CN(C2CCCC2)C[C@@H](CO)O1	none (no result: D1 PAM, D1 agonist, D1 antagonist)
O=C(CSc1nnnn1-c1cccc(Cl)c1)Nc1ccc2c(c1)CCC2	none (no result: D3 ag, DRD3 antagonist)
CC1(Oc2ccc(CC#N)cc2)CCN(Cc2ccccc2OC(F)F)C1 (centres undefined)	none (no result: D1 PAM, D1 agonist, D1 antagonist)
O=C(Nc1cccc(F)c1)C1CCCN(C(=O)c2ccc(Cl)cc2)C1 (centres undefined)	none
O=c1/c(=C/c2ccco2)sc2n1CN(c1cccc(Br)c1)CN=2	DRD3 antagonist -61
CC(C)(C)SCCNC(=O)c1ccc(CN2CCc3ccccc3C2)cc1	DRD3 antagonist -74
CC1CCN(S(=O)(=O)c2ccc3c(c2)N(CC(=O)NC(C)C)C(=O)CS3)CC1	none (no result: DRD3 antagonist)
CCCNC(=O)c1cc(C2CCCCN2C(=O)c2cc(C(C)(C)C)nn2C)on1 (centres undefined)	none (no result: D1 PAM, D1 agonist, D1 antagonist)
O=[N+]([O-])c1ccc(-c2ccc(/C=N/Nc3nc(N4CCCCC4)nc(N4CCCCC4)n3)o2)cc1	D1 agonist 47
CN(CC(=O)NC1CCCc2ccccc21)C1CCCCC1 (centres undefined)	DRD3 antagonist -51
CCCCCCCCN1C(=O)[C@H](CC(=O)NCC23CC4CC(CC(C4)C2)C3)C[C@@]2(C(=O)OCC)CCC=C12	none (no result: D1 PAM, D1 agonist, D1 antagonist)
CCC1CCCN1Cn1cnc2c([nH]c3ccc(OC)cc32)c1=O (centres undefined)	DRD3 antagonist -73
Clc1cccc(OCCN2CCN(CCOc3cccc(Cl)c3)CC2)c1	D3 ag 58
CSc1ccc(/C=C/C(=O)OCC(=O)NC2CCCCCC2)cc1	none (no result: D1 PAM, D1 agonist, D1 antagonist)
Cc1ccccc1N1CCN(C(=O)CN2C(=O)c3ccccc3C2=O)CC1	none
COc1ccc(C(=O)NCCS(=O)(=O)NCc2ccc(F)cc2)cc1	D1 antagonist -31
Cc1ccc(-c2nnc(N3CCCCC3)c3ccccc23)cc1S(=O)(=O)N1CCN(C)CC1	DRD3 antagonist -83.4
O=C(c1ccc(S(=O)(=O)N2CCC(c3nc4ccccc4[nH]3)CC2)cc1)N1CCOCC1	D1 antagonist -89.0
CSc1ccccc1OCc1cc(C(=O)N2CCC(Oc3cccnc3)CC2)no1	D1 antagonist -45.8 (no result: D3 ag, DRD3 antagonist)
Cc1ccc(Nc2nnc(-c3ccc(C)c(S(=O)(=O)N4CCN(C)CC4)c3)c3ccccc23)c(C)c1	D1 antagonist -56.8 (no result: DRD3 antagonist)
Cc1csc(N/N=C/c2ccc(O)c([N+](=O)[O-])c2)n1	DRD3 antagonist -53.7
O=C(NCCc1csc(-c2cccc(F)c2)n1)C(=O)Nc1cc(F)ccc1F	none (no result: DRD3 antagonist)
COc1cc(F)cc(F)c1[S+](=O)([O-])N1CCN([S+](=O)([O-])c2ccc3c(c2)OCCO3)CC1	none (no result: D3 ag, DRD3 antagonist)
CCOC(=O)c1cc([N+](=O)[O-])c([N+](=O)[O-])cc1NC(C)=O	none
Cc1ccc2nc3c(cc(C(=O)NCc4ccco4)c(=N)n3C(C)C)c(=O)n2c1	none (no result: DRD3 antagonist)
COc1ccc(C(CNC(=O)c2cccc(NS(=O)(=O)c3ccccc3)c2)N2CCCC2)cc1 (centres undefined)	DRD3 antagonist -88 (no result: D1 PAM, D1 agonist, D1 antagonist)
COC(=O)c1ccc(NC(=O)CC2C(=O)N(c3cccc(F)c3)C(=O)N2CC(C)C)cc1 (centres undefined)	D1 antagonist -33.0 (no result: DRD3 antagonist)
COc1ccc(-c2cc(C#N)nc(N3CCN(C)CC3)n2)cc1	DRD3 antagonist inconclusive
CC(=N\NC(=O)c1ccccc1)/C(=N/O)C(=O)Nc1ccccc1	none
Cc1ccc(S(=O)(=O)N/N=C/c2c[nH]c3ccccc23)cc1	D1 antagonist -49
CC(=O)c1cc(NC(=O)c2cccc(C(F)(F)F)c2)c(=O)oc1/C=C/N(C)C	none (no result: D1 PAM, D1 agonist, D1 antagonist)
COc1ccc(CN2C(=O)c3cccnc3C2=O)cc1S(=O)(=O)NC1CCCCC1C (centres undefined)	none
O=C(Cn1cncn1)N/N=C/c1ccc(Cl)cc1	none
CCC(CC)C(=O)Nc1c2c(nn1-c1ccc(OC)cc1)CS(=O)(=O)C2	none
CCCOc1ccc(NC(=O)CC2C(=O)N(c3ccc(Cl)cc3)C(=O)N2CCc2ccncc2)cc1 (centres undefined)	D1 antagonist -35 (no result: DRD3 antagonist)
N=c1n(CCN2CCOCC2)c2ccccc2n1CC(O)COc1ccccc1 (centres undefined)	none
CN1CCN(c2nc(-c3cccs3)cc(C(F)(F)F)n2)CC1	DRD3 antagonist -94
Cc1ccccc1OCC(O)Cn1c(=N)n(Cc2ccccc2)c2ccccc21 (centres undefined)	D1 agonist 45, D1 antagonist -38
CCc1ccc(CN2CCCC(CNC(=O)c3cc(OC)cc(OC)c3)C2)cc1 (centres undefined)	D1 antagonist -37
Fc1ccc2[nH]c3c(N4CCc5ccccc5C4)ncnc3c2c1	D1 antagonist -35
COc1ccc(C(=O)C(OC(=O)c2ccccc2)c2ccccc2)cc1 (centres undefined)	none
COc1c(OC2OC(C(=O)O)C(O)C(O)C2O)cc(O)c2c(=O)cc(-c3ccccc3)oc12 (centres undefined)	none
CCCC(C)(C)C(=O)N1CCC1(C)C(=O)NS(=O)(=O)c1cccc(Cl)c1 (centres undefined)	none (no result: D1 PAM, D1 agonist, D1 antagonist)
C[C@H](NC(=O)[C@H](Cc1ccccc1)n1c(=O)[nH]c2ccccc2c1=O)C(=O)N1CCC(C(=O)O)CC1	D3 ag 36
Cc1ccccc1-n1ncc2c1CC(C)(C)CC2NC(=O)C1CCC1 (centres undefined)	none
FC(F)(F)c1cccc(NC(=S)NCC2COc3ccccc3O2)c1 (centres undefined)	D1 antagonist -35.1
OC(CCN1CCCCC1)(c1ccccc1)c1ccccc1	none
Cc1cc(/C=C(\C#N)C(N)=O)c(C)n1-c1ccc(N2CCOCC2)c([N+](=O)[O-])c1	D1 antagonist -32
O=C(O)C(Cc1ccccc1-c1ccccc1)C(=O)O	none
O=[N+]([O-])c1cccc(-c2ccc(/C=N/Nc3nc(N4CCCCC4)nc(N4CCCCC4)n3)o2)c1	D3 ag 52
CCn1c(=S)sc2c(=O)n(CC(=O)Nc3cc(OC)ccc3OC)c(C)nc21	none
COc1ccc(NC(=O)Cn2c(=O)n(CCCC(=O)NCc3ccccc3OC)c(=O)c3ccccc32)cc1Cl	none (no result: DRD3 antagonist)
